# Screens: PubChem BioAssay, National Center for Advancing Translational Sciences (NCATS)
# Six1-Eya2 inh: qHTS Assay for Inhibitors of the Six1/Eya2 Interaction; Homeobox protein SIX1 (Homo sapiens) + Protein phosphatase EYA2 (Homo sapiens), …; AlphaScreen GST-Six1/His-Eya2 binding, biochemical; hits give low values; activity change, % (no concentration beside the values); hit rate 0.56% among 360,000; in the data active = activity change below about -65%; inconclusive = mostly about -30% to -63%
# Target sequence (O00167 whole entry, looked up): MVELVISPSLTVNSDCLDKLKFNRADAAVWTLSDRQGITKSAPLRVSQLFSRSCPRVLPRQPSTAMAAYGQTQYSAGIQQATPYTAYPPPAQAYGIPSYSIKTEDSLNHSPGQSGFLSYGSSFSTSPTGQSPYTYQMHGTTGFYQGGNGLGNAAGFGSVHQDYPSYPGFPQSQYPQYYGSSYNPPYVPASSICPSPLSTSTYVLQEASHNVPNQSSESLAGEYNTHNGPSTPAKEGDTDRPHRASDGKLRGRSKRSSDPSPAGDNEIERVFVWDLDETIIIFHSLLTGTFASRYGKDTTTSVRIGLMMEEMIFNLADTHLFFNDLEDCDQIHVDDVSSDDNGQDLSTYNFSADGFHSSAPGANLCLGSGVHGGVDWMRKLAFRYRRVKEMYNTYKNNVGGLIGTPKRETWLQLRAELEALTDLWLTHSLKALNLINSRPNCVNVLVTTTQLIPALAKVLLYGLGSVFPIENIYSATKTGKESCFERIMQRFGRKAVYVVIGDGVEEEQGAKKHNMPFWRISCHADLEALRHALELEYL
# Target sequence (Q15475 whole entry, looked up): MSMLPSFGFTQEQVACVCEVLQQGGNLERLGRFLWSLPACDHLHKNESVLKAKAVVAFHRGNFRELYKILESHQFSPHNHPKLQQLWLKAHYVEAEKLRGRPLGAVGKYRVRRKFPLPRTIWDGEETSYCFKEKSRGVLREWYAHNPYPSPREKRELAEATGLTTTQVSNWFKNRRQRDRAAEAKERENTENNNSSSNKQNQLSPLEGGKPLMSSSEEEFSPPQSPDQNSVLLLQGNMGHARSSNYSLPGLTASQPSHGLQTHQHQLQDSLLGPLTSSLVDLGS
#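 AlphaScreen luminescence read after one hour at 37 °C in darkness. Pin-transferred compounds met GST-Six1 and His-Eya2 protein (5X stock 250 nM/500 nM) plus glutathione donor and Ni-chelate acceptor beads (5X, 50 ug/mL).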
# CtBP-E1A blk: qHTS Assay for Inhibitors of the CtBP/E1A Interaction; activity change, % (test concentration not listed); AlphaScreen GST-E1A/His-CtBP binding, 1536-well; hits give low values; hit rate 0.49% among 340,000; in the data active = activity change below about -65%; inconclusive = mostly about -30% to -63%
#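 GST-E1A and His-tagged CtBP (125 nM each as 5X stock) were preincubated with pin-transferred compound for 2 h at 37 °C in the dark, then glutathione donor and nickel acceptor beads were added for 1 h before AlphaScreen reading.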
# JMJD2A Tudor inh: qHTS Assay for Inhibitors of JMJD2A-Tudor Domain. Lysine-specific demethylase 4A (Homo sapiens), O75164. hit rate 4.4% among 390,000. AlphaScreen JMJD2A-Tudor / H3K4me3 peptide binding. AID 504339, 2011. Potency, µM (doses to about 114 µM), usual class: inhibitors; note: nearly all actives have a fitted effect of over 50% in size
# BAZ2B block: qHTS Assay for Inhibitors of BAZ2B; Bromodomain adjacent to zinc finger domain protein 2B (Homo sapiens), Q9UIF8; AlphaScreen BAZ2B-H3K14Ac peptide displacement; Potency, µM (series often up to 114 µM), actives largely listed as inhibitors; hit rate 4.4% among 360,000; AID 504333, 2011; note: nearly all actives have a fitted effect of over 60% in size
#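 AlphaScreen luminescence quantifies BAZ2B engagement of H3K14Ac peptide; the protein and biotinylated peptide are both at 50 nM final, buffer PBS pH 7.4 with 0.01% Tween-20, all steps at room temperature.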
# HP1b binding inh: HTS for Inhibitors of HP1-beta Chromodomain Interactions with Methylated Histone Tails; Chromobox protein homolog 1 (Homo sapiens), P83916; AlphaScreen HP1-beta / biotin-H3K9me3 peptide binding; Potency, µM (top dose mostly 114 µM), usual class: inhibitors; hit rate 0.56% among 390,000; AID 540317, 2011; note: nearly all actives have a fitted effect of over 70% in size
#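 AlphaScreen: HP1-beta (50 nM) preformed 30 min with biotin-H3(1-18)K9me3 peptide (50 nM) in PBS pH 7.4, 0.01% Tween-20. Compound added for 30 min at RT, then streptavidin donor/nickel chelate acceptor beads (10 ug/mL) for 30 min.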
# G9a block: qHTS Assay for Inhibitors of Histone Lysine Methyltransferase G9a; AID 504332, 2011; Potency, µM (titrated, usually from 102 µM), hits mostly inhibitors; hit rate 8.8% among 350,000; G9a H3K9 monomethylation, AlphaScreen, 2 h; Histone-lysine N-methyltransferase EHMT2 (Homo sapiens), Q96KQ7; note: nearly all actives have a fitted effect of over 75% in size
#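 Step 1: enzyme (final 20 nM) with compound, 15 min RT. Step 2: substrate peptide 500 nM and SAM 20 uM, 2 h RT. Step 3: anti-H3K9me1 antibody and AlphaScreen beads, 10 min, then plate read.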
# A number is an active result; . = inactive; ? = inconclusive; / = not tested or not shown; [ ] = remark or other dose. Rows were chosen to be rich in hits. Some 10% of all compounds tested hit in one or more screens of this group. Unless noted, calls come from the whole dose curve; as a rule, active = well fitted inhibition curve with a large enough effect; inconclusive = small, poorly fitted or top-dose-only effect; inactive = no such curve, though single readings can be large or run the other way.
SMILES,Six1-Eya2 inh,CtBP-E1A blk,JMJD2A Tudor inh,BAZ2B block,HP1b binding inh,G9a block
COc1ccc(CSc2nnc(Cc3sc(-c4ccccc4)nc3-c3ccccc3)o2)cc1,.,.,.,.,.,.[0.0925 µM]
COc1ccc(CCNC(=O)c2cnccn2)cc1,.,.,.,.,.,.
Cc1cc(=O)n2nc(N3CCCC(C(=O)NCCCN4CC(C)CC(C)C4)C3)sc2n1 (stereo not given),.,.,.,.,.,/
COC(=O)c1ccc(CCc2cc(O)ccc2O)cc1,.,.,6.31µM,/,?,/
Cc1ccccc1NC1=C/C(=N\S(=O)(=O)c2ccc(C(=O)O)cc2)c2ccccc2C1=O,.,?,40µM,13µM,45µM,32µM
NC(=O)CSc1nc2cc3c(cc2c(=O)n1CCCCCC(=O)NCc1ccc2c(c1)OCO2)OCO3,/,/,.,.,.,.
COc1ccc(-n2nc3cc(N)c(Br)cc3n2)cc1,.,.,.,.,.,.[0.501 µM]
O=C(Nc1ccccc1)C(Cc1ccccc1)N1Cc2ccccc2C1=O (stereo not given),/,/,.,.,.,.
Cc1cc2c(=O)c(C(=O)c3ccncc3)cn(CC(=O)Nc3cccc(C)c3C)c2cc1C,/,/,.,.,.,.
COc1ccc(-n2cc(CNCCc3ncc(C)[nH]3)c(-c3ccccc3Cl)n2)cc1,.,.,.,?,.,35µM
c1cc(-c2nnc(-c3ccncc3)o2)ccn1,.,.,.,.,.,.
O=C(CN1C(=O)CSc2ccc(S(=O)(=O)N3CCCC3)cc21)NCc1ccc(F)cc1Cl,/,/,.,.,.,.
Cn1c(=O)c2c(-c3ccccc3)n(Cc3ccccn3)cc2n(C)c1=O,.,.,.,50.1µM,.,?
Cc1ccccc1N1C(=O)CC(Sc2nnc(-c3ccccc3)o2)C1=O (stereo not given),.,.,.,.,.,7.9µM
Cc1ccccc1-c1csc(C(O)c2cccnc2)n1 (stereo not given),.,.,/,/,/,/
CC(=O)CC(=O)Nc1ccc(C(N)=O)cc1,.,.,.,.,.,25µM
O=C(C1CCN(CC2CC=CCC2)CC1)N(CCc1ccccc1)Cc1ccccc1 (stereo not given),.,.,?,79.4µM,.,44.7µM
Cn1c(=O)c2c([nH]c(=S)n2CCCc2ccccc2)n(C)c1=O,.,.,5.01µM,28.2µM,15.8µM,.[0.501 µM]
NS(=O)(=O)c1ccc(NC(=S)NC(=O)c2ccc(Br)o2)cc1,.,/,.[11.4 µM],.,.,?
O=C(O)C1CC(C(=O)O)SS1 (stereo not given),.,.,32µM,/,.,/
CCOC(=O)C1CCN(Cc2ccc(OC)c(C)c2OC)CC1,.,.,1.1µM,50µM,?,?
Nc1ccc(S(=O)C(F)(F)F)cc1 (stereo not given),.,.,.,.,.,.
COc1ccc(-n2c(Cc3cccn3C)nnc2SCC(=O)Nc2ccc(C)cc2C)cc1,.,.,?,?,.,45µM
O=C(c1cccnc1)N1CCN(Cc2cccc(F)c2)CC1,.,.,1.58µM,31.6µM,44.7µM,3.16µM
COc1ccc(NC(=S)N/N=C/c2cccn2Cc2ccc(F)cc2Cl)cc1,?,.,28.2µM,17.8µM,?,22.4µM
SMILES,Six1-Eya2 inh,CtBP-E1A blk,JMJD2A Tudor inh,BAZ2B block,HP1b binding inh,G9a block
COc1ccccc1CNC(=O)CCS(=O)(=O)c1ccc2c(c1)CCN2C(C)=O,.,.,.,.,.,.
COC(=O)c1ccccc1NC(=O)C1=CC(c2ccc(C)cc2)=NS(=O)(=O)N1C,/,/,?,?,.,13µM
CCCN1CCC(C)(C(=O)Nc2cccc(OC(C)C)c2)C1 (stereo not given),.,.,/,/,/,/
N#Cc1ccccc1-c1ccc2ncnc(NC3CC3)c2c1,/,/,/,/,/,.[0.501 µM]
COC(=O)C1=C(C)OC(N)=C(C#N)C1c1cc2cc(C)ccc2nc1Cl (stereo not given),.,.,.,.,.,40µM
CC1CCCN(C(=O)C2CCN(CC(C)c3ccccc3)CC2)C1 (stereo not given),.,.,3.5µM,.,?,?
CCN1CCN(CC(=O)n2c3c(c4ccccc42)CC(C)CC3)CC1 (stereo not given),.,.,?,.,.,.
C[C@H]([C@H](O)c1ccccc1)N(C)C(=O)CN,.,.,.,.,.,/
CC(=O)c1cccc(NC(=S)N2CCN(S(=O)(=O)c3ccc(F)cc3)CC2)c1,.,.,.,.,.,28.2µM
O=c1cc(O)nc(-c2ccccc2)s1,.,.,.,.,.,44.7µM
CC1=CC2=NC(=O)/C(=C\c3cccn3CCOc3cccc(C)c3)C(=N)N2O1,.,.,?,.,.,.
COc1ccc(C2C(C#N)=C(N)Oc3cc(C)n(Cc4ccco4)c(=O)c32)cc1 (stereo not given),.,.,.,.,.,25µM
CSC1=NC(C)(C)C=C(/C=C/c2c(Cl)cccc2Cl)N1,.,.,.,.,.,40µM
COc1ccccc1C(=O)C1CCCN(C(=O)c2ccccc2C(C)=O)C1 (stereo not given),.,.,.,.,.,.[12.7 µM]
O=C(N/N=C/c1cc([N+](=O)[O-])ccc1O)c1ccc2c(c1)OCCO2,-81,.,?,.,.,.
COc1ccc(NC(=O)CN(C)C(=O)CCCc2nc3ccccc3s2)cc1,.,.,.,.,.,.
CCC(C)OC(=O)c1[nH]c2c(c1C)C(=O)CC(c1ccc(N(C)C)cc1)C2 (stereo not given),.,.,?,?,.,14.1µM
COc1ccc(C2CC(=O)N3C(=C2C#N)SCC3(O)c2ccccc2)cc1 (stereo not given),.,.,?,.,.,.
Cn1c(SCC(=O)N2CCCc3ccccc32)ncc(C(=O)Nc2ccccc2)c1=O,/,/,.,.,.,.
C/C(=N\NC(=O)c1cc2ccccc2cc1O)c1ccc(C)o1,.,.,.,.,.,/
COc1cccc(NC(=O)CN(C)C(=O)CN2C(=O)c3ccc([N+](=O)[O-])cc3C2=O)c1,.,.,.,.,.,?
COc1ccc(C2CC(c3cccs3)=NN2C(=S)Nc2ccccc2)cc1OC (stereo not given),.,.,?,.,.,.
Cc1ccccc1CNC(=O)Cc1csc2ccccc12,/,/,.,.,.,.
O=[N+]([O-])c1ccc(Cl)c(CN2CCN(c3ncccn3)CC2)c1,.,.,?,?,.,71µM
CC1CCCN(C(=O)C2CCN(Cc3ccc4c(c3)OCO4)CC2)C1 (stereo not given),.,.,2.24µM,.,.,50.1µM
O=C(O)CCCN1C(=O)/C(=C/c2ccc(-c3nc4ccccc4s3)o2)SC1=S,?,.,10µM,10µM,16µM,?
CC/C(=N\O)c1c(O)c2c(n(-c3ccccc3)c1=O)CCCC2,.,.,.,.,.,.
CC1CCC/C(=C\Nc2ccc(O)cc2)C1=O (stereo not given),.,.,79.4µM,/,.,?
